Common to all, as to details: 72 h
Assay [1] concerns HCC1937. The assay can be described thus: relative cell viability, compound + RSL3, vs DMSO (fraction of DMSO control); higher = less growth inhibition.
In assay [2] the test system is MDA-MB-231. The assay is described as above.
Assay [3] has as its system HCC1937. The assay can be described thus: relative cell viability, compound alone, vs DMSO (fraction of DMSO control); higher = less growth inhibition.
Assay [4] deals with MDA-MB-231. Described as above.
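Wherever relative cell viability, compound + RSL3, vs DMSO is given: breast cancer cell viability read out with the CCK-8 kit after co-treatment of each compound with the ferroptosis inducer RSL3.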
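Wherever relative cell viability, compound alone, vs DMSO is given: viability read out with the CCK-8 kit in 96-well plates, screening a set of 303 compounds acting on lipid metabolism targets.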

Take `CCC(=O)O[C@]1(C(=O)SCF)[C@H](C)C[C@H]2[C@@H]3C[C@H](F)C4=CC(=O)C=C[C@]4(C)[C@@]3(F)[C@@H](O)C[C@@]21C` [Fluticasone propionate] + COC(=O)c1ccc([C@H]2c3[nH]c4ccccc4c3C[C@H](C(=O)OC)N2C(=O)CCl)cc1 [RSL3]: the figures for the relative cell viability in the assay with HCC1937 [1] and in the assay with MDA-MB-231 [2] were 0.751 and 0.566, respectively.

On to `O=C(NC1CCN(CCCCC2(C(=O)NCC(F)(F)F)c3ccccc3-c3ccccc32)CC1)c1ccccc1-c1ccc(C(F)(F)F)cc1` [Lomitapide], for which the relative cell viability with HCC1937 [3] came out at 0.293; with MDA-MB-231 [4] it was 0.695.

Take `Nc1ncnc2c1ncn2[C@@H]1O[C@H](COP(=O)(O)O)[C@@H](O)[C@H]1O` [Adenosine 5'-monophosphate] + COC(=O)c1ccc([C@H]2c3[nH]c4ccccc4c3C[C@H](C(=O)OC)N2C(=O)CCl)cc1 [RSL3]: the relative cell viability in the assay on HCC1937 [1] was 0.597; in the assay with MDA-MB-231 [2] it was 0.485.

On to `CC(=O)O[C@H](CC=C(C)C)C1=CC(=O)c2c(O)ccc(O)c2C1=O` [Acetyl shikonin], for which the relative cell viability in the assay with HCC1937 [3] turned out to be 1.08; with MDA-MB-231 [4] it was 1.06.

Turning to `CSc1ccc(C(=O)/C=C/c2cc(C)c(OC(C)(C)C(=O)O)c(C)c2)cc1` [Elafibranor] + COC(=O)c1ccc([C@H]2c3[nH]c4ccccc4c3C[C@H](C(=O)OC)N2C(=O)CCl)cc1 [RSL3], the figures for the relative cell viability with HCC1937 [1] and in the assay with MDA-MB-231 [2] were 0.83 and 0.685, respectively.

Take `COc1cc([C@@H]2Oc3c(O)cc([C@H]4Oc5cc(O)cc(O)c5C(=O)[C@@H]4O)cc3[C@H]2CO)ccc1O` [Silychristin]: the relative cell viability was 1.04 with HCC1937 [3] and 1.02 in the assay on MDA-MB-231 [4].

For the molecule `CCC(=O)Nc1cccc(Oc2nc(Nc3ccc(N4CCN(C)CC4)cc3OC)ncc2Cl)c1`, the relative cell viability in the assay with HCC1937 [3] was 0.48; in the assay on MDA-MB-231 [4], 0.559.

In the case of `Cc1nc(Nc2cnn(C3CCNCC3)c2)nc2c1N(C)C(=O)c1cc3ccccc3cc1N2C`, the figures for the relative cell viability with HCC1937 [3] and in the assay on MDA-MB-231 [4] were 0.354 and 0.49, respectively.

As to `COc1ccc2c(c1)c(CC(=O)O)c(C)n2C(=O)c1ccc(Cl)cc1` [Indometacin] + COC(=O)c1ccc([C@H]2c3[nH]c4ccccc4c3C[C@H](C(=O)OC)N2C(=O)CCl)cc1 [RSL3], the relative cell viability in the assay with HCC1937 [1] stood at 1.01; with MDA-MB-231 [2], 0.61.

As to `COC(=O)N(CC(=O)O)Cc1cccc(OCc2nc(-c3ccc(Cl)cc3)oc2C)c1`, the results for the relative cell viability with HCC1937 [3] and with MDA-MB-231 [4] were 1.08 and 0.834, respectively.

Consider `CCOc1cc(CC(=O)N[C@@H](CC(C)C)c2ccccc2N2CCCCC2)ccc1C(=O)O` [Repaglinide] + COC(=O)c1ccc([C@H]2c3[nH]c4ccccc4c3C[C@H](C(=O)OC)N2C(=O)CCl)cc1 [RSL3], for which the relative cell viability is 0.598 in the assay with HCC1937 [1] and 0.656 in the assay with MDA-MB-231 [2].

Take `C[C@H](CCC(=O)O)[C@H]1CC[C@H]2[C@@H]3C[C@H](O)[C@@H]4C[C@H](O)CC[C@]4(C)[C@H]3CC[C@]12C` [Hyodeoxycholic acid]: the relative cell viability in the assay with HCC1937 [3] was 0.929; in the assay with MDA-MB-231 [4] it was 1.02.

In the case of `COc1ccc(-c2coc3cc(O)cc(O)c3c2=O)cc1` [Biochanin A] + COC(=O)c1ccc([C@H]2c3[nH]c4ccccc4c3C[C@H](C(=O)OC)N2C(=O)CCl)cc1 [RSL3], the relative cell viability in the assay on HCC1937 [1] worked out at 0.66; in the assay with MDA-MB-231 [2] it was 0.438.

As to `Cc1nc(-c2nc(-c3ccc(OC(F)(F)F)cc3)no2)nn1Cc1cccc(N2CCC(S(C)(=O)=O)CC2)c1`, the relative cell viability with HCC1937 [3] came to 0.93; in the assay with MDA-MB-231 [4], 0.775.

Regarding `O=C(O)c1cc2c(Cl)c(N3CCN(S(=O)(=O)c4c(Cl)cccc4Cl)CC3)ccc2o1` [Vonafexor] + COC(=O)c1ccc([C@H]2c3[nH]c4ccccc4c3C[C@H](C(=O)OC)N2C(=O)CCl)cc1 [RSL3], the relative cell viability in the assay on HCC1937 [1] is 0.514; with MDA-MB-231 [2], 0.745.

In the case of `C=C1C[C@]2(O)O[C@@]3(CC2=C(C)C)[C@@H](C)CC[C@@H]13` [Isocurcumenol] + COC(=O)c1ccc([C@H]2c3[nH]c4ccccc4c3C[C@H](C(=O)OC)N2C(=O)CCl)cc1 [RSL3], the relative cell viability with HCC1937 [1] is 0.612; in the assay with MDA-MB-231 [2] it was 0.568.

Take `CCCCCCCCCCCCCCOc1ccc(C(=O)O)o1` + COC(=O)c1ccc([C@H]2c3[nH]c4ccccc4c3C[C@H](C(=O)OC)N2C(=O)CCl)cc1 [RSL3]: the relative cell viability is 0.613 with HCC1937 [1] and 0.673 with MDA-MB-231 [2].

Turning to `Cc1c(C(=O)Nc2ccc(CO)cc2)nnn1Cc1ccc(Cl)c(Cl)c1` + COC(=O)c1ccc([C@H]2c3[nH]c4ccccc4c3C[C@H](C(=O)OC)N2C(=O)CCl)cc1 [RSL3], the values for the relative cell viability in the assay with HCC1937 [1] and with MDA-MB-231 [2] were 0.406 and 0.573, respectively.

With `CC(C)CCC[C@@H](C)[C@H]1CC[C@H]2[C@@H]3CCC4=CC(=NO)CC[C@]4(C)[C@H]3CC[C@]12C` [Olesoxime] + COC(=O)c1ccc([C@H]2c3[nH]c4ccccc4c3C[C@H](C(=O)OC)N2C(=O)CCl)cc1 [RSL3], the results for the relative cell viability in the assay on HCC1937 [1] and with MDA-MB-231 [2] were 0.454 and 0.689, respectively.

For `Cc1cccc(Nc2cc(Cl)nc(SCC(=O)O)n2)c1C` [Pirinixic Acid] + COC(=O)c1ccc([C@H]2c3[nH]c4ccccc4c3C[C@H](C(=O)OC)N2C(=O)CCl)cc1 [RSL3], the values for the relative cell viability with HCC1937 [1] and in the assay with MDA-MB-231 [2] were 0.603 and 0.495, respectively.

In the case of `O=c1ccc2cc(O)c(O)cc2o1` [Esculetin] + COC(=O)c1ccc([C@H]2c3[nH]c4ccccc4c3C[C@H](C(=O)OC)N2C(=O)CCl)cc1 [RSL3], the figures for the relative cell viability with HCC1937 [1] and with MDA-MB-231 [2] were 0.301 and 0.497, respectively.

As for `COc1ccc2c(c1)CCC1C2CCC2(C)C(NCCCCCCN3C(=O)C=CC3=O)CCC12` (stereo unspecified) + COC(=O)c1ccc([C@H]2c3[nH]c4ccccc4c3C[C@H](C(=O)OC)N2C(=O)CCl)cc1 [RSL3], the figures for the relative cell viability with HCC1937 [1] and in the assay on MDA-MB-231 [2] were 0.243 and 0.36, respectively.

Consider `COC(=O)c1sccc1S(=O)(=O)Nc1ccc(Nc2ccccc2)cc1OC` + COC(=O)c1ccc([C@H]2c3[nH]c4ccccc4c3C[C@H](C(=O)OC)N2C(=O)CCl)cc1 [RSL3], for which the results for the relative cell viability in the assay with HCC1937 [1] and in the assay with MDA-MB-231 [2] were 0.347 and 0.542, respectively.

The record behind these values is the supplement of paper PMC9492666.
